# AMA1-RON2 inh = AMA1-RON2 (P. falciparum) interaction inhibition. AlphaScreen AMA1-biotinylated RON2 peptide binding. AID 720542. Potency, µM (doses to about 58.2 µM), inactives show top-dose activity change, negative = inhibition, hits mostly inhibitors. 0.2% of 360,000 active;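 further: 0% = vehicle wells and -100% = peptide control; nearly all actives have a fitted effect of over 45% in size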
#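 AMA1 (3D7) with his tag at 25 nM final met compounds first, then biotinylated RON2 peptide at 25 nM; detection used donor plus acceptor beads, 10 µg/mL apiece, read by AlphaScreen after 30 min at room temperature.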
# HCV inh = blocks hepatitis C virus | Huh7.5.1 HCVcc-Cre infection, luciferase reporter, 44 h | Potency, µM (doses to about 41.8 µM), for the others: at the top dose activity change, negative = inhibition, hits mostly inhibitors | 3.4% of 340,000 active | AID 651820
#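 Luciferase read-out (15 sec integration) after a 15 min room-temperature substrate step quantifies HCVcc-Cre infection. Cells, 1,000 per well, had compound added 4 h post-plating, then virus at ~0.5 moi, and were cultured 44 h.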
# Pf growth 48h = P. falciparum growth inhibition at 48 hours (one generation). P. falciparum luciferase growth in erythrocytes, 48 h. Potency, µM (doses to about 28.7 µM), for the others: top-dose activity change, negative = inhibition, most hits filed as inhibitors. 5.9% of 310,000 active. AID 504832
#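 Parasite viability was followed by luminescence of a genomically integrated firefly luciferase. Cultures held 0.1% parasitemia at 2% hematocrit (final), incubated under 5% CO2 at 37 C.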
# Pf growth 96h = P. falciparum growth inhibition at 96 hour, primary screen for plastid delayed-death inhibitors | P. falciparum luciferase reporter growth, 96 h | Potency, µM (top dose mostly 28.7 µM), for inactives: at the top dose activity change, negative = inhibition, usual class: inhibitors | 6.9% of 320,000 active
#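 Plates of compound plus infected erythrocytes (2% hematocrit, 0.05% parasitemia final) incubate 96 hours, 37 C, 5% CO2. Detection reagent added; reduced luminescence from the parasites' luciferase reporter flags inhibition.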
# Numbers without * were called inactive; u = inconclusive; x = not tested or not shown; [ ] = remark or other dose. Compounds with a hit are over-represented: about 11% of the library has one in this group of screens. The call rests on the fitted dose curve; in most records, active means well fitted curve in the direction sought with a large enough effect; inconclusive means small, poorly fitted or top-dose-only effect, or another doubt; inactive means no such curve, though single readings can be large; an effect the other way counts as inactive or inconclusive. Unless noted, on the % scale 0 is the no-effect control and ±100 the full control effect; potency means the concentration at half of the fitted maximal effect.
SMILES,AMA1-RON2 inh,HCV inh,Pf growth 48h,Pf growth 96h
CC(=O)N1c2ccc(S(=O)(=O)N3CCC(C(=O)NCc4ccccc4Cl)CC3)cc2CC1C (centres undefined),1%,9%,u,9.3µM*
CSCC[C@H](NC(=O)OC(C)(C)C)c1nnc(SCc2ccccc2)o1,-1%,-5%,6.6µM*,-13%
COc1ccc(N(C(=O)c2ccco2)C(C(=O)NC2CCCC2)c2ccncc2)cc1 (centres undefined),-1%,u,5%,10%
CSc1ccccc1NC(=O)CN1CCN(c2ccccn2)CC1,0%,4%,7.4µM*,8.3µM*
CCN(C(=O)CN1C(=O)COc2ccc(S(=O)(=O)N3CCCCCC3)cc21)c1cccc(C)c1,-7%,u,3.3µM*,u
CCOC(=O)c1c(C)[nH]c(C(=O)COC(=O)c2c(CC)noc2C)c1C,7%,14µM*,u,u
CC(C)(C)N1CC(c2nc3ccccc3n2CCOc2ccccc2)CC1=O (centres undefined),4%,5%,x,5.9µM*
CCOC(=O)[C@@H]1[C@H]2COc3ccc(Br)cc3[C@@H]2N2C(=O)N(c3ccc(C)cc3)C(=O)[C@]12C,-6%,0%,u,13µM*
CCC(=NC1CCN(Cc2ccccc2)CC1)c1c(O)[nH]c(=O)[nH]c1=O,-8%,8%,u,5.2µM*
Cc1c(Cc2ccccc2)c(=O)oc2cc(OCC(=O)NCC3CCC(C(=O)O)CC3)ccc12 (centres undefined),-4%,u,u,12µM*
COCCNC(=O)C(C#N)c1nc2ccccc2nc1N1CCCCCC1 (centres undefined),-4%,-27%,u,32%
NC(=O)[C@H]1CC2(CC(c3cccc(NC(=O)COc4ccc(Cl)cc4)c3)=NO2)CN1C(=O)c1ccc(Cl)cc1 (some centres undefined),20%,-30%,13µM*,u
CC(Cc1c[nH]c2ccccc12)C(=O)NCc1ccco1 (centres undefined),-5%,7%,x,-14%
CCCOc1ccc(NC(=O)CC2Nc3ccccc3NC2=O)cc1 (centres undefined),-1%,-2%,1%,u
COc1cc(OC)cc(-c2c(-c3ccc(C(C)=O)cc3)c3cc(-c4cccc5[nH]ccc45)ccc3n2C)c1,-5%,u,x,x
CCOC(=O)c1sc(NC(=O)CCN2CCC(C)CC2)c(C(=O)OCC)c1C,-13%,u,17%,4%
CSc1ccc(/C=C/c2ccc3cccc(O)c3n2)cc1,46%,u,-19%,-26%
CCOc1cc(NC(=S)Nc2ccccc2)c(OCC)cc1NC(=O)c1ccccc1,19%,u,u,8.3µM*
COC(=O)C1=C(C)NC2=C(C(=O)CCC2)C1c1coc2ccccc2c1=O (centres undefined),3%,0%,u,86%
O=C(c1ccc2c(=O)n(-c3ccccc3)c(=O)[nH]c2c1)N1CCCCC1,5%,-22%,3%,11%
CC(OC(=O)/C=C/c1ccc2ccccc2n1)C(=O)NCc1ccccc1 (centres undefined),10%,-26%,-20%,-1%
Cc1cc(C)nc(N(C#N)Cc2cccc([N+](=O)[O-])c2)n1,4%,0%,-23%,30%
Oc1cc(Br)ccc1C=Nc1ccc(N2CCCCC2)cc1,-6%,4%,8.3µM*,8.3µM*
COc1ccccc1N1CCN(C(=O)CCCN2C(=O)c3cccc4cccc(c34)C2=O)CC1,-26%,8.9µM*,u,-15%
CN(c1ccccc1)S(=O)(=O)c1cccc(NC(=O)CN2C(=O)NC3(CCCC3)C2=O)c1,-14%,2.8µM*,-25%,u
SMILES,AMA1-RON2 inh,HCV inh,Pf growth 48h,Pf growth 96h
C=CCC[C@@H](Cc1ccc(F)cc1)C(=O)OC[C@@H](Cc1ccccc1)NC(=O)[C@@H](CC=C)CC(=O)N[C@@H](CO)Cc1ccccc1,9%,11%,x,x
O=C(c1cn(-c2ccccc2)nc1-c1cccs1)N1CCOCC1,-6%,-6%,1%,30%
O=C(NC(=S)Nc1ccc(N2CCOCC2)cc1)c1cccc(Cl)c1,-14%,25µM*,57%,215%
CC[C@@]1(C(=O)OC)N[C@H](CN(C)C(=O)NC(C)C)[C@@H]2C(=O)N(Cc3ccccc3)C(=O)[C@@H]21,-5%,-21%,x,x
COc1ccc2[nH]c(CN3CCC(CO)(CCOc4ccccc4)CC3)c(C)c2c1,-19%,10µM*,u,u
COc1ccc(C(=O)Nc2ccc(NC(=O)CSc3nnc(-c4ccncc4)n3C)cc2)cc1,-15%,-15%,5%,u
COCC(=O)Nc1cc([N+](=O)[O-])ccc1OC,8%,-13%,1%,87%
CCOC(=O)C1CCN(C2=C(NS(=O)(=O)c3ccc(Cl)cc3)C(=O)c3ccccc3C2=O)CC1,13µM*,6%,u,u
CCN(CC)CCN(C(=O)c1ccc(S(=O)(=O)N(C)C2CCCCC2)cc1)c1nc2c(C)cccc2s1,-5%,-14%,u,u
CN1CCN(c2ccc(NC(=O)COc3ccccc3Cl)cc2)CC1,-6%,u,12%,-13%
O=C(NCCc1ccccc1)C1CCCN(S(=O)(=O)c2cccc3nonc23)C1 (centres undefined),-8%,-4%,x,x
CC1Cc2ccccc2N1S(=O)(=O)c1ccc2c(c1)n(C)c(=O)c(=O)n2C (centres undefined),19%,13%,9.3µM*,u
Cc1ccc(CNC(=O)c2sc3ccc(S(=O)(=O)N4CCCCC4)cc3c2N)cc1,x,32µM*,-9%,u
Cc1cc(/C=N/n2cnnc2)c(C)n1-c1ccc(OCc2ccc(F)cc2)cc1,-26%,11µM*,-6%,u
COc1ccc(OC)c(NC(=S)NCc2ccco2)c1,10%,17%,x,x
CCOc1ccccc1NC(=O)Nc1ccc(Br)cc1C,-1%,u,u,25%
COc1ccc(OCCOc2ccc(N(C)S(=O)(=O)c3ccccc3)cc2)cc1,3%,11µM*,u,-20%
Cc1nc2cc(-c3ccc(F)cc3)[nH]n2c(=O)c1C,5%,-11%,6%,u
Cc1nc(Cl)c(Cl)n1CCOc1ccccc1,-21%,12%,8.3µM*,u
CCC(=O)Nc1cccc(-c2cn3ccccc3n2)c1,-3%[11.6 µM],-24%,146%,12µM*
CCCCn1c(SCC(=O)NCc2cccs2)nc2c1c(=O)n(C)c(=O)n2C,-3%,-2%,x,9.3µM*
Cc1ncc(CN2CCC(C(=O)Nc3ccc(-n4cccn4)cc3)CC2)s1,6%,-14%,1µM*,9%
CCC1CCCCN1S(=O)(=O)c1ccc(NC(=O)C2CCCO2)cc1 (centres undefined),-3%,12%,-16%,39%
COc1ccccc1NC1=C(N2CCCCC2)C(=O)c2ccccc2C1=O,u,u,0.046µM*,0.093µM*
Cc1cccc(N2CCN(C(=O)C3CCCN(S(=O)(=O)c4c(C)noc4C)C3)CC2)c1C (centres undefined),4%,u,x,x
O=C(Nc1cccc(Cl)c1)c1ccc(NCCCN2CCOCC2)c([N+](=O)[O-])c1,-1%,10µM*,u,134%
CC1(C(=O)NS(=O)(=O)c2cccc(F)c2)CCN1C(=O)c1cccc(F)c1 (centres undefined),30%,x,x,x
C=CCNc1ncnc2c1ncn2[C@H]1CN(Cc2ccccc2)C[C@@H](COC(C)=O)O1,15%,x,x,x
